# The supplement of paper PMC10037445
# Whole data set: some 2,900 compounds, median “NF-kB SEAP reporter activity, fold change vs agonist alone” near 0.99, cut for the highest 2% near 2.6. The sample holds the highest values, similar compounds and a random draw of the others, so the mix is not that of the screen.
# Legend:
# RAW-Dual [1] = test: NF-kB SEAP reporter activity, fold change vs agonist alone; cytotoxicity flag (confluency mask): not cytotoxic; higher = enhanced NF-kB activity
# In short: (§1)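 Library stock was pin-tooled at 50 nL into 384-well plates of RAW-Dual macrophages (50,000 cells/well, DMEM), followed 1 h later by a PRR agonist, and the cells were kept at 37 °C, 5% CO2. Supernatant collected after 20 hours was read for IRF by QuantiLuc luminescence and for NF-κB by QuantiBlue absorbance at 620 nm. Reporter activity is fold change over agonist-alone wells, and a well counted as cytotoxic when its IncuCyte confluency was below 70% of agonist controls in both mask sets.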
# RAW-Dual [2] = test: NF-kB SEAP reporter activity, fold change vs agonist alone; higher = enhanced NF-kB activity; conditions: cytotoxicity flag (confluency mask): not cytotoxic
# In short: as §1
# [3] = agonist: ODN 1826 (TLR9) 0.5 ug/mL
# [4] = agonist: Pam2CSK4 (TLR2/6) 0.1 ug/mL
# [5] = agonist: Pam3CSK4 (TLR2/1) 0.1 ug/mL
# [6] = library stock concentration (final ~1000-fold dilution): 10 mM, agonist: Imiquimod (TLR7) […]
# [7] = library stock concentration (final ~1000-fold dilution): 10 mM, agonist: MPLA (TLR4) […]
compound,measurement,setting,value
CC1(C(=O)O)CCC2(C)CCC3(C)C(=CC(=O)C4C5(C)CCC(OC6OC(C(=O)O)C(O)C(O)C6OC6OC(C(=O)O)C(O)C(O)C6O)C(C)(C)C5CCC43C)C2C1.N.N (configuration not stated) (library stock concentration (final ~1000-fold dilution): 10 mM),NF-kB SEAP reporter activity,RAW-Dual [1]; agonist: LPS (TLR4) 0.1 ug/mL,0.96
same,NF-kB SEAP reporter activity,RAW-Dual [1]; [3],0.88
same,NF-kB SEAP reporter activity,RAW-Dual [1]; [4],0.866
same,NF-kB SEAP reporter activity,RAW-Dual [1]; [5],1.15
CC1(C(=O)O)CCC2(C)CCC3(C)C(=CC(=O)C4C5(C)CCC(OC6OC(C(=O)O)C(O)C(O)C6OC6OC(C(=O)O)C(O)C(O)C6O)C(C)(C)C5CCC43C)C2C1.N.N (configuration not stated),NF-kB SEAP reporter activity,RAW-Dual [2]; [6],0.926
same,NF-kB SEAP reporter activity,RAW-Dual [2]; [7],1.03
CC(C)n1nc(-c2cc3cc(O)ccc3[nH]2)c2c(N)ncnc21 (library stock concentration (final ~1000-fold dilution): 10 mM),NF-kB SEAP reporter activity,RAW-Dual [1]; agonist: LPS (TLR4) 0.1 ug/mL,3.13
same,NF-kB SEAP reporter activity,RAW-Dual [1]; [3],0.998
same,NF-kB SEAP reporter activity,RAW-Dual [1]; [4],1.01
same,NF-kB SEAP reporter activity,RAW-Dual [1]; [5],0.904
CC(C)n1nc(-c2ccc(NC(=O)Nc3cc(C(F)(F)F)ccc3F)cc2)c2c(N)ncnc21,NF-kB SEAP reporter activity,RAW-Dual [2]; [6],0.149
same,NF-kB SEAP reporter activity,RAW-Dual [2]; [7],0.261
CC(C)n1nc(-c2ccc3oc(N)nc3c2)c2c(N)ncnc21 (library stock concentration (final ~1000-fold dilution): 10 mM),NF-kB SEAP reporter activity,RAW-Dual [1]; agonist: LPS (TLR4) 0.1 ug/mL,2.03
same,NF-kB SEAP reporter activity,RAW-Dual [1]; [3],1.69
same,NF-kB SEAP reporter activity,RAW-Dual [1]; [4],0.647
same,NF-kB SEAP reporter activity,RAW-Dual [1]; [5],0.973
CC(C)n1nc(-c2cc3cc(O)ccc3[nH]2)c2c(N)ncnc21,NF-kB SEAP reporter activity,RAW-Dual [2]; [6],0.933
same,NF-kB SEAP reporter activity,RAW-Dual [2]; [7],0.941
CC(C)n1nc(-c2ccc3oc(N)nc3c2)c2c(N)ncnc21,NF-kB SEAP reporter activity,RAW-Dual [2]; [6],1.76
same,NF-kB SEAP reporter activity,RAW-Dual [2]; [7],2.1
CC(C)n1nc(-c2ccc(NC(=O)Nc3cc(C(F)(F)F)ccc3F)cc2)c2c(N)ncnc21 (library stock concentration (final ~1000-fold dilution): 10 mM),NF-kB SEAP reporter activity,RAW-Dual [1]; agonist: LPS (TLR4) 0.1 ug/mL,0.398
same,NF-kB SEAP reporter activity,RAW-Dual [1]; [3],0.196
same,NF-kB SEAP reporter activity,RAW-Dual [1]; [4],0.0706
same,NF-kB SEAP reporter activity,RAW-Dual [1]; [5],0.216
Cc1c(C(=O)Nc2ccc(N3CC(C)OC(C)C3)nc2)cccc1-c1ccc(OC(F)(F)F)cc1 (configuration not stated),NF-kB SEAP reporter activity,RAW-Dual [2]; [6],0.808
same,NF-kB SEAP reporter activity,RAW-Dual [2]; [7],0.657
Cc1c(C(=O)Nc2ccc(N3CC(C)OC(C)C3)nc2)cccc1-c1ccc(OC(F)(F)F)cc1 (configuration not stated) (library stock concentration (final ~1000-fold dilution): 10 mM),NF-kB SEAP reporter activity,RAW-Dual [1]; agonist: LPS (TLR4) 0.1 ug/mL,1.13
same,NF-kB SEAP reporter activity,RAW-Dual [1]; [3],1.35
same,NF-kB SEAP reporter activity,RAW-Dual [1]; [4],0.839
same,NF-kB SEAP reporter activity,RAW-Dual [1]; [5],1.12
N=C(N)NCCN1CCCCCCC1.O=S(=O)(O)O,NF-kB SEAP reporter activity,"RAW-Dual [2]; library stock concentration (final ~1000-fold dilution): 10 mM water, agonist: MPLA (TLR4) […]",1.05
N=C(N)NCCN1CCCCCCC1.O=S(=O)(O)O (library stock concentration (final ~1000-fold dilution): 10 mM water),NF-kB SEAP reporter activity,RAW-Dual [1]; agonist: LPS (TLR4) 0.1 ug/mL,1.13
same,NF-kB SEAP reporter activity,RAW-Dual [1]; [3],1.05
same,NF-kB SEAP reporter activity,RAW-Dual [1]; [4],1.06
same,NF-kB SEAP reporter activity,RAW-Dual [1]; [5],0.972
CC1CC(=O)Nc2cccc(-c3ccc4c(c3)c(-c3cnn(C)c3)nn4C)c2N1 (configuration not stated) (library stock concentration (final ~1000-fold dilution): 10 mM),NF-kB SEAP reporter activity,RAW-Dual [1]; agonist: LPS (TLR4) 0.1 ug/mL,3.26
same,NF-kB SEAP reporter activity,RAW-Dual [1]; [3],2.08
same,NF-kB SEAP reporter activity,RAW-Dual [1]; [4],0.673
same,NF-kB SEAP reporter activity,RAW-Dual [1]; [5],1.28
CC1CC(=O)Nc2cccc(-c3ccc4c(c3)c(-c3cnn(C)c3)nn4C)c2N1 (configuration not stated),NF-kB SEAP reporter activity,RAW-Dual [2]; [6],1.46
same,NF-kB SEAP reporter activity,RAW-Dual [2]; [7],2.15
Cc1nc[nH]c1CN1CCc2c(c3ccccc3n2C)C1=O.Cl,NF-kB SEAP reporter activity,"RAW-Dual [2]; library stock concentration (final ~1000-fold dilution): 2 mM water, agonist: MPLA (TLR4) […]",1.06
